# Rows were chosen to be rich in hits. Some 2.4% of all compounds tested hit in one or more screens of this group.
# D2 PAM-1: positive allosteric modulators of human D2 dopamine receptor. P14416. HEK293 T-REx D2, calcium flux, EC20 dopamine potentiation. potentiation, % at 10 µM. actives 0.34% (n = 340,000). AID 485347;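 active = potentiation over 3 SD above the plate norm, cut at about 30% in these data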; note: 0% is about no effect
# Target sequence (P14416 whole entry, looked up): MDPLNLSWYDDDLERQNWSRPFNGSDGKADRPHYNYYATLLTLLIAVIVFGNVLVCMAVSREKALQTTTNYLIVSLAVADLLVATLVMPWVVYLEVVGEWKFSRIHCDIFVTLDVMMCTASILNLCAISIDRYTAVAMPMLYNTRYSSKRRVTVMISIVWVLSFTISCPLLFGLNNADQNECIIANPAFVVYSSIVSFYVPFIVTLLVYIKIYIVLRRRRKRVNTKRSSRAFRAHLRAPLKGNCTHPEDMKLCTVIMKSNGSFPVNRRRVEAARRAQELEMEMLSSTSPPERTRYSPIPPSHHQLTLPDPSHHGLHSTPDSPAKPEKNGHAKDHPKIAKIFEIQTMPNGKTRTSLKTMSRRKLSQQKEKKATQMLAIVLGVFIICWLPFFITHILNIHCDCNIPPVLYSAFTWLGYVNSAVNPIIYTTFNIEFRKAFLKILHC
#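 Calcium flux readout, no-wash dye, 1 read/s. Inducible HEK293 Trex D2 line, overnight 30 C. Compound alone 180 s (agonist flags), then EC20 dopamine, another 180 s to score potentiation.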
# D2 ag-1: agonists of human D2 dopamine receptor; P14416; HEK293 T-REx D2 cells, calcium flux agonist mode; activation, % at 2 µM; actives 0.53% (n = 340,000);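 active = activation over 3 SD above normal in the single-dose calcium agonist read, cut at about 30% in these data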; note: 0% is about no effect
#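 Agonism is scored from calcium flux in a force-coupled, inducible HEK293 cell line expressing D2, read kinetically for 180 s after compound addition against dopamine controls.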
# D2 PAM-2: positive allosteric modulators of human D2 dopamine receptor; P14416; DiscoveRx D2 beta-arrestin cells, luminescence, 90 min; 100% = 57 uM dopamine signal; potentiation, % (concentration not given with the values); actives 0.23% (n = 360,000); AID 624464; in the data active = potentiation above about 50%; inconclusive = mostly about 30% to 49%
#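 PathHunter beta-arrestin assay in DiscoveRx D2 cells. Compounds were added with an EC20 of dopamine (50 nM final) for 90 min at 37 deg C. Luminescence was read 1 h after detection reagent, with 57 uM dopamine as the EC100 control.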
# D2 antagonist: D2 dopamine receptor (human) antagonism. P14416. HEK293 TREx D2 cells, calcium flux, dopamine EC80. inhibition, % at 10 µM. actives 2% (n = 340,000); in the data active = inhibition above about 30%; inactive = below that, where a call was filed; note: 0% is about no effect
#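 Cells plated overnight at 30 C with tetracycline; no-wash calcium dye, 30–90 min RT; 10 s baseline; compound pinned; 180 s read; EC80 dopamine added; another 180 s read.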
# D2 ag-2: human D2 receptor agonism in beta-arrestin assay; P14416; DiscoveRx PathHunter D2 beta-arrestin, luminescence, 90 min; 100% = 57 uM dopamine signal; activation, % (concentration not given with the values); actives 0.084% (n = 360,000); in the data active = activation above about 40%; inconclusive = between about 15% and that limit
#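 Agonist mode: compounds alone added to overnight-plated D2 PathHunter cells for 90 min at 37 C, with 57 uM final dopamine (EC100) defining full response. Beta-arrestin recruitment detected by chemiluminescent reagent, read after 1 h at ambient temperature.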
# * = called active by the depositor; ? = inconclusive; / = not tested or not shown.
SMILES,D2 PAM-1,D2 ag-1,D2 PAM-2,D2 antagonist,D2 ag-2
CC1CCN(S(=O)(=O)c2cc(C(=O)NCc3ccccc3)n(C)c2)CC1,-8.1,-0.6,/,/,/
O=C(c1ccc(Oc2ccc([N+](=O)[O-])cc2)cc1)N1CCCCCC1,-2.7,-1.0,-3.3,2.6,-6.5
Cc1cccc(CN2CCN(C(c3ccccc3)c3ccc(Cl)cc3)CC2)c1 (stereo not given),-22.0,-2.2,-23.9,30.9*,-6.2
COc1cc(C(=O)Nc2c(C(=O)O)[nH]c3ccc(C)cc23)cc(OC)c1OC,19.0,-0.9,-9.5,34.3*,-0.4
O=C1/C(=C\c2ccco2)SC(=S)N1c1ccccc1,0.3,-0.7,-5.9,47.5*,2.7
CC(C)c1ccc(S(=O)(=O)N2CCN(CC(=O)Nc3ccccc3C(F)(F)F)CC2)cc1,-8.0,1.1,/,/,/
COCCCNC(=O)CNC(=O)c1nn(-c2ccc(OC)c(Cl)c2)c(=O)c2ccccc12,-1.7,0.4,-3.3,50.0*,2.8
COc1ccc(F)cc1C(=O)C1CCCN(Cc2cn(C)c3ccccc23)C1 (stereo not given),-13.8,0.4,-16.1,78.1*,-2.1
Cc1ccc(S(=O)(=O)N2CCC(C(=O)N3CC(C)OC(C)C3)CC2)cc1 (stereo not given),1.7,-0.5,-12.4,50.5*,-4.2
CCN(CC(=O)Nc1c(F)cccc1F)C(=O)c1ccc(COc2ccccc2)o1,2.0,0.2,-12.1,-11.4,-6.4
COc1ccc(Cl)cc1NC(=O)CSc1nnc(C2CC2)n1N,31.4*,0.0,-7.6,-9.5,-1.8
CSc1ccccc1NC(=O)CSc1n[nH]c(C)c1[N+](=O)[O-],0.2,0.3,-6.0,40.7*,-1.8
CCCNC(=S)NC1CC2CCC(C1)N2Cc1ccccc1 (stereo not given),-6.1,0.4,-18.3,67.3*,-0.1
CCOc1ccc(OCC)c(NS(=O)(=O)c2c(C(=O)N3CCC(C)CC3)c(C)n(C)c2C)c1,-0.4,8.5,/,/,/
Cc1cccc(NC(=O)C(C)OC(=O)CNC(=O)C2CCCCC2)c1 (stereo not given),/,/,-15.7,/,-2.2
CCN(c1ccccc1C(=O)O)S(=O)(=O)c1cccc2nsnc12,13.8,-0.5,1.0,30.6*,-1.2
Nc1nonc1-c1nc2ccccc2n1CC(=O)N1CCCCC1,-7.2,-1.1,-10.2,-8.6,-3.8
CCCc1nnc(NC(=O)COc2ccc3c(c2)OCO3)s1,-13.1,-2.2,3.6,-1.3,0.1
CN1CCN(c2nc(NCc3ccco3)nc(N)c2[N+](=O)[O-])CC1,-23.6,-0.6,-23.6,77.2*,-0.2
CCOC(=O)CSc1nnc(-c2cccs2)n1-c1ccccc1,32.1*,-1.0,7.5,-6.9,-3.0
CCOc1ccccc1N1CCN(C(=O)NCc2ccc(C)cc2)CC1,32.1*,-1.8,-18.1,30.3*,-5.2
Cc1ccc(S(=O)(=O)N2CCCN(Cc3nc4ccccc4c(=O)[nH]3)CC2)cc1,2.8,0.0,2.9,6.8,0.5
O=C(NCCCN1CCCC1=O)Nc1ccc(Cl)cc1,/,/,-7.1,/,0.3
C=CCc1cc(Cl)ccc1OCCNCCOC,-48.7,0.2,-23.1,55.2*,-3.8
COc1ccc(OCc2nnc(SC(C)C(=O)Nc3ccc(N4CCOCC4)cc3)n2C)cc1 (stereo not given),/,/,-18.1,/,-1.6
SMILES,D2 PAM-1,D2 ag-1,D2 PAM-2,D2 antagonist,D2 ag-2
OCC1(CCc2ccccc2)CCCN(CCCc2ccccc2)C1 (stereo not given),-22.7,0.2,-23.2,76.4*,4.8
FC(F)(F)c1ccccc1CN1CCN(C2CCCCCC2)CC1,-32.5,-0.5,-15.8,43.8*,-1.5
COCCCNC(=O)CN1C(=O)COc2ccc(S(=O)(=O)N3CCOCC3)cc21,6.1,0.4,-9.0,4.4,-5.7
CSc1nsc2nc(=O)c(/C=C3\C(C)=Nc4ccc(C)cc43)c(N)n12,/,1.1,-5.4,3.6,-4.9
O=C1CC(N2CCN(c3cccc(C(F)(F)F)c3)CC2)C(=O)N1c1ccccc1F (stereo not given),0.8,-1.4,-15.2,32.7*,0.3
CCc1nn(CC(=O)NCCc2ccc(OC)cc2OC)c(=O)c2cc3c(OC)cccc3n12,-3.2,0.0,/,/,/
Cc1cc(NC2CCCCC2)nc2ccccc12,-19.3,-0.5,-13.6,44.0*,-3.8
CC(C)c1ccc(S(=O)(=O)N2CCN(CC(O)CN3CCOCC3)CC2)cc1 (stereo not given),1.5,0.3,-5.7,-1.8,-4.9
CC12CN3CC(C)(CN(C1)C3c1ccc(Br)cc1O)C2 (stereo not given),-22.1,0.7,-12.5,36.1*,-2.9
CC(NC(=O)c1ccccc1Cl)C(=O)Nc1ccc2c(c1)OCO2 (stereo not given),-9.9,0.3,-6.2,72.7*,-8.3
Cc1cc2nc3c(=O)n(C4CCCCC4)c(=O)[nH]c3nc2cc1N,-4.4,61.4*,9.3,-27.6,5.4
CCC(Cc1ccccc1)NC(=O)CN(C)S(=O)(=O)c1ccc2c(c1)c(=O)n(C)c(=O)n2C (stereo not given),52.0*,0.1,-7.5,23.1,-0.7
CC(C)c1ccc(NC(=O)CN2C(=O)c3cccc4cccc2c34)cc1,-7.5,0.3,/,/,/
Cc1ccc(C)c(S(=O)(=O)N2CCN(C(=O)CCNS(=O)(=O)c3ccc(C)c(C)c3)CC2)c1,32.4*,-0.3,9.4,-15.9,2.4
CSC1=NSC2=NC(=O)/C(=C\c3coc4ccccc4c3=O)C(=N)N12,-8.0,109.7*,6.8,29.8,2.6
OC(CN1CCN(c2ccccc2Cl)CC1)c1ccccc1 (stereo not given),-20.8,6.7,-11.9,86.0*,1.5
CCNCc1nc2cc(OC)c(OC)cc2c(=O)[nH]1,0.7,0.9,-9.6,32.7*,0.1
CC(C)CCNc1nc2c(S(=O)(=O)c3ccc(Br)cc3)nnn2c2ccsc12,-1.1,-0.5,/,/,/
COc1ccccc1NC(=O)CSc1ccc(-c2ccc(-n3cccn3)cc2)nn1,13.6,0.0,-1.2,0.0,-5.7
COc1ccc2nc(NC(=O)c3ccc(S(=O)(=O)N4CCC(C)CC4)cc3)sc2c1,6.7,-0.8,/,/,/
Brc1cnc(N2CCCC2)nc1N1CCOCC1,4.4,-0.3,-2.1,34.9*,-2.5
CC(C)Cn1c(SCc2nc3ccccc3c(=O)[nH]2)nc2ccccc2c1=O,35.6*,-0.1,3.8,-5.3,-2.7
Cc1ccc(OCC(=O)Nc2ccc(O)c(-c3nc4ccccc4o3)c2)cc1,32.1*,0.5,-11.2,-0.1,0.7
O=C(Nc1cccc(-c2nc3ccccc3s2)c1)c1ccc2c(c1)OCO2,-9.9,0.5,-13.3,-6.6,0.5
OCc1cnc(SCc2ccccc2)n1Cc1ccccc1,0.9,-0.3,-5.9,-1.7,-0.7
Brc1cccc(OCCCNC2CCCC2)c1,-26.2,7.8,-23.6,57.6*,-5.6
CCN1CCCC1CNC(=O)c1cc(OC)c(OC)c(OC)c1 (stereo not given),-21.4,0.5,-37.1,-18.6,0.3
CC(C)OCCCn1c(=S)[nH]c2cc3c(cc2c1=O)OCO3,1.6,-0.6,16.3,49.5*,1.2
O=C(COC(=O)/C=C/c1ccccc1)Nc1ccccc1Br,-6.5,-1.2,-4.4,40.1*,-3.4
O=C(NC(=S)Nc1ccc(CN2CCOCC2)cc1)c1ccc([N+](=O)[O-])cc1Cl,-0.2,5.6,-16.1,15.8,1.3

# Screening results: PubChem, National Center for Advancing Translational Sciences (NCATS)
